AmpC inh detg: inhibitors of E. coli AmpC beta-lactamase with detergent; AmpC hydrolysis of nitrocefin, absorbance 480 nm, 0.01% Triton; Potency, µM (top dose mostly 114 µM), for the others: at the top dose activity change, negative = inhibition, actives largely listed as inhibitors; actives 0.041% (n = 370,000); AID 485294;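 also: potency is read from the fitted curve at half-maximal effect; 0% = no-compound wells and -100% = no-enzyme wells; nearly all actives have a fitted effect of over 25% in size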
Target sequence (P00811 whole entry, looked up): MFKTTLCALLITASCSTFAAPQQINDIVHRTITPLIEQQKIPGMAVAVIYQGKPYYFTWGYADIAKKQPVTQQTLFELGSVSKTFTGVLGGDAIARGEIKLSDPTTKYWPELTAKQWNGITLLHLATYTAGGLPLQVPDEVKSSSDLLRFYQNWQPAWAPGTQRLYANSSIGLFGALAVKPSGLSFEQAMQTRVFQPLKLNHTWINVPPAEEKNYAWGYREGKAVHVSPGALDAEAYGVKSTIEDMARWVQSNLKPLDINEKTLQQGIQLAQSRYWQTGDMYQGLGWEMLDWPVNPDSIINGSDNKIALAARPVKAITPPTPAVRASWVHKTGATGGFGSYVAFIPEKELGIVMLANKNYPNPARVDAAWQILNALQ
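20 mM phosphate pH 7.0 + 0.01% (detergent screen) or 0.0001% Triton X-100; 5.3 nM AmpC reagent; cpd preinc 15 min RT; nitrocefin (800 uM stock) to start; A480 q20 s × 4 min; Activity was normalised to no-enzyme and no-compound control wells.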
HCMV antiviral: inhibitors of human cytomegalovirus; activity change, negative = inhibition, % at 57.5 µM; AID 1259415; HFF cells, HCMV-luciferase reporter, 72 h; hits give low values; actives 4.5% (n = 410,000); in the data active = activity change below about -60%; inconclusive = no clear call, values can overlap the other calls; inactive = above about -39%
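Two-dose cell screen: HFF monolayers treated with compounds and infected with luciferase-expressing HCMV at 1 PFU/cell, 72 h at 37C, then lysed for luciferase measurement.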
HCV inhibitor: blocks hepatitis C virus. Huh7.5.1 HCVcc-Cre infection, luciferase reporter, 44 h. Potency, µM (titrated, usually from 41.8 µM), for inactives: at the top dose activity change, negative = inhibition, most hits filed as inhibitors. actives 3.4% (n = 340,000). AID 651820; also: potency is read from the fitted curve at half-maximal effect
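Antiviral activity was scored by luciferase reporter output from cells infected with HCVcc-Cre (~0.5 moi) in presence of compound, 44 h infection period, cells seeded 1,000/well 4 h prior.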
FMDV antiviral: blocks foot and mouth disease virus. actives 1.2% (n = 410,000). Potency, µM (highest dose often 57.9 µM), without a hit: at the top dose activity change, negative = inhibition, most hits filed as inhibitors. FMDV antiviral cell-based qHTS. AID 1159524; calls by dose curve; tested in HEK293T cells; also: read-out not given here; potency is read from the fitted curve at half-maximal effect; nearly all actives have a fitted effect of over 45% in size
AmpC no deterg: blocks E. coli AmpC beta-lactamase in detergent-free assay; P00811; AmpC nitrocefin hydrolysis, absorbance 480 nm, 0.0001% Triton; Potency, µM (highest dose often 57.1 µM), inactives show at the top dose activity change, negative = inhibition, most hits filed as inhibitors; actives 0.52% (n = 330,000); AID 485341;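 also: potency is read from the fitted curve at half-maximal effect; plate controls were no compound for no effect and no enzyme for full effect; nearly all actives have a fitted effect of over 20% in size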
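20 mM phosphate pH 7.0 + 0.01% (detergent screen) or 0.0001% Triton X-100; 5.3 nM AmpC reagent; cpd preinc 15 min RT; nitrocefin (800 uM stock) to start; A480 q20 s × 4 min; Activity was normalised to no-enzyme and no-compound control wells.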
Numbers without * were called inactive. Compounds with a hit are over-represented: about 7.3% of the library has one in this group of screens. Unless noted, calls follow the shape of the dose curve; as a rule, active = well fitted curve in the direction sought with a large enough effect; inconclusive = small, poorly fitted or top-dose-only effect, or another doubt; inactive = no such curve, though single readings can be large; an effect the other way counts as inactive or inconclusive. Unless noted, % is scaled to controls: 0 for no effect and ±100 for the full control effect.

Screening Cc1cccnc1-n1c(-c2ccco2)nc2ccccc2c1=O returned AmpC inh detg inconclusive, HCMV antiviral 15.9, HCV inhibitor 7.1%, FMDV antiviral -7.0% and AmpC no deterg -3.3%.
CC[C@H]1C=C[C@@H](C(C(=O)OC)C(=O)OC)CN1C(C)=O was read as HCMV antiviral 3.5, HCV inhibitor 0.5% and FMDV antiviral -26.9%.
Screening FC(F)(F)c1cnc(NNC(=S)Nc2ccccc2Cl)c(Cl)c1 returned AmpC inh detg -11.6%, HCMV antiviral -100.1*, HCV inhibitor inconclusive, FMDV antiviral 10µM* and AmpC no deterg -18.0%.
Screening O=C(Nc1cc(Cl)cc(Cl)c1)c1ccc(F)c(S(=O)(=O)N2CCc3ccccc32)c1 returned AmpC inh detg -3.7%, HCMV antiviral -96.1* and FMDV antiviral inconclusive.
COc1ccc(-c2cc(C)nc(SCC(=O)c3cccc([N+](=O)[O-])c3)n2)cc1 was read as AmpC inh detg inconclusive, HCMV antiviral 1.1, HCV inhibitor 15.8µM*, FMDV antiviral 10.0% and AmpC no deterg 11.9%.
Cc1[nH]nc(-c2ccc(O)c(C)c2O)c1Oc1ccccc1 was read as AmpC inh detg -6.9%, HCMV antiviral -38.1, HCV inhibitor inconclusive, FMDV antiviral -21.1% and AmpC no deterg -56.7%.
Screening COc1ccc(C(=O)C2CCCN(Cc3cnc(C)s3)C2)cc1OC (stereo unspecified) returned AmpC inh detg 3.9%, HCMV antiviral inconclusive, HCV inhibitor -2.6%, FMDV antiviral -7.7% and AmpC no deterg -4.3%.
Screening Cc1ccc(CSc2nc(=O)c3c(C)cc(C)nc3n2C2CC2)cc1 returned AmpC inh detg 19.4%, HCMV antiviral -101.3* and FMDV antiviral inconclusive.
For COc1ccc(NC(=O)c2cc(OC)c(OC)c(OC)c2)cc1S(=O)(=O)N1CCCCC1 the results were AmpC inh detg 2.2%, HCMV antiviral 122.4, HCV inhibitor inconclusive, FMDV antiviral inconclusive and AmpC no deterg 72.0%.
For COc1ccc(CCC(=O)OCC(=O)NC(=O)c2ccc(Cl)cc2)cc1 the results were HCMV antiviral 11.8, HCV inhibitor 36.7%, FMDV antiviral -6.7% and AmpC no deterg -34.0%.
`CCOc1ccc(-c2nc(N)ncc2Oc2cccc(OC)c2)c(O)c1` gave AmpC inh detg inconclusive, HCMV antiviral -10.7, HCV inhibitor 12.6µM*, FMDV antiviral inconclusive and AmpC no deterg 4.5%.
Screening COc1ccc(S(=O)(=O)NCc2ccncc2)cc1NC(=O)c1ccc(Cl)cc1 returned AmpC inh detg inconclusive, HCMV antiviral -63.0*, HCV inhibitor inconclusive, FMDV antiviral -6.4% and AmpC no deterg 1.4%.
For O=C(O)c1cccc2c1Cc1cc([N+](=O)[O-])ccc1-2 the results were HCMV antiviral -97.1*, HCV inhibitor 5.2% and FMDV antiviral 13.7%.
For COc1ccc(S(=O)(=O)NCc2cccnc2)cc1NC(=O)c1ccccc1 the results were AmpC inh detg 1.7%, HCMV antiviral -31.5, HCV inhibitor -7.5%, FMDV antiviral 82.6% and AmpC no deterg -12.8%.
CC(=O)c1c(-c2ccc(Cl)cc2)c2ccccc2[nH]c1=O was read as AmpC inh detg 0.6%, HCMV antiviral inconclusive, HCV inhibitor -17.2%, FMDV antiviral -15.2% and AmpC no deterg -3.5%.
Screening Cc1oc2c(c1C(=O)c1ccccc1)C(=O)C(=O)c1ccccc1-2 returned AmpC inh detg 3.7%, HCMV antiviral -102.9*, HCV inhibitor 10µM*, FMDV antiviral inconclusive and AmpC no deterg -54.6%.
For CCc1ccc(CNC(=O)c2cc3n(n2)CCCN(Cc2ccccc2)C3=O)cc1 the results were AmpC inh detg 20.7%, HCMV antiviral -1.3 and FMDV antiviral -17.1%.
Screening Cc1c(-n2c(SCC(C)C)nc3ccccc3c2=O)c(=O)n(-c2ccccc2)n1C returned AmpC inh detg 5.3%, HCMV antiviral -64.3*, HCV inhibitor -2.5%, FMDV antiviral -0.2% and AmpC no deterg 52.8%.
For CN1CCN(c2ccc([N+](=O)[O-])c(NCc3ccco3)c2)CC1 the results were AmpC inh detg -0.3%, HCMV antiviral 21.3, HCV inhibitor -2.1%, FMDV antiviral 0.0% and AmpC no deterg inconclusive.
`Cc1cc(CNC(=O)c2cnn(-c3nccc(-c4cc(C)sc4C)n3)c2C2CC2)on1` gave FMDV antiviral 45.5%.
COc1ccccc1NS(=O)(=O)c1ccc(C(=O)NCc2ccncc2)cc1 was read as AmpC inh detg 1.2%, HCMV antiviral active, HCV inhibitor -7.5%, FMDV antiviral -0.9% and AmpC no deterg 1.0%.
Screening COc1ccc(C(C)=O)cc1COC(=O)c1ccc2c(c1)OCCO2 returned AmpC inh detg 4.7%, HCMV antiviral -15.3, HCV inhibitor 11.2µM*, FMDV antiviral -15.8% and AmpC no deterg -14.3%.
`COCCn1c(=O)[nH]c2cc(C(=O)NCc3ccccc3Cl)ccc2c1=O` gave AmpC inh detg 9.1%, HCMV antiviral -68.7* and FMDV antiviral -12.5%.
COc1ccc(/C=C/C(=O)Nc2ccccc2F)cc1S(=O)(=O)N1CCOCC1 was read as HCMV antiviral -19.3, HCV inhibitor 10µM*, FMDV antiviral 25.1µM* and AmpC no deterg 0.1%.
Screening COCCn1c(SCCCC(=O)c2ccc(Br)cc2)nnc1-c1ccncc1 returned AmpC inh detg inconclusive, HCMV antiviral -70.8*, HCV inhibitor 7.94µM*, FMDV antiviral inconclusive and AmpC no deterg 77.1%.
C[C@H](CO)N1C[C@H](C)[C@H](CN(C)Cc2ccc(Oc3ccccc3)cc2)Oc2cc(Br)ccc2S1(=O)=O was read as HCMV antiviral -109.2* and FMDV antiviral -21.0%.
For N#C/C(=N/Nc1ccc(OC(F)(F)F)cc1)C(N)=S the results were AmpC inh detg -6.1%, HCMV antiviral -98.4*, HCV inhibitor inconclusive, FMDV antiviral 9.6% and AmpC no deterg -32.8%.
O=C(NCCC1=CCCCC1)c1ccc(Cl)c(S(=O)(=O)Nc2ccccc2)c1 was read as AmpC inh detg -10.4%, HCMV antiviral inconclusive, HCV inhibitor -63.2% and AmpC no deterg -31.2%.
`COc1ccc(NC(=O)Nc2ccc(OC)cc2)cc1` gave AmpC inh detg -4.6%, HCMV antiviral 10.7, HCV inhibitor 23.7%, FMDV antiviral 37.9% and AmpC no deterg -10.5%.
Screening CC(C)C(=O)N1N=C(c2ccc(NS(C)(=O)=O)cc2)CC1c1cccs1 (stereo unspecified) returned AmpC inh detg -4.0%, HCMV antiviral 49.6, HCV inhibitor inconclusive, FMDV antiviral 18.9% and AmpC no deterg -55.8%.
Screening COC(=O)C1=C(c2ccc(OC(F)(F)F)cc2)C[C@@H]2CC[C@H]1N2C(=O)NCc1cccc2ccccc12 returned AmpC inh detg 11.7%, HCMV antiviral -12.1, HCV inhibitor 10µM*, FMDV antiviral 12.6µM* and AmpC no deterg -3.5%.

Assay outcomes deposited in PubChem BioAssay by National Center for Advancing Translational Sciences (NCATS).
